Assay results reported in PubChem BioAssay AID1159580 (chemical genetic matrix, 2015).
The whole screen tested about 5,500 compounds, of which about 2,000 (36%) were called active. Inconclusive results (about 18%) are left out. Rule as the data show it: active = normalized growth mostly below about 0.91 (no sharp cut-off); inconclusive = no clear call, values can overlap the other calls; inactive = mostly above about 0.92. Some of the results follow.

Test: chemical genetic growth profiling, strain panel (AID 1159580);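 also: tested at 20 µM; growth read once vehicle control cultures reached saturation at 30 °C; 1 = growth at the plate median or of vehicle wells; lower values mean less growth of the strain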
Details: growth OD

Measured: normalized growth

COc1c(O)cccc1O
inactive: S. cerevisiae deletion strains, locus YJL187C, strain SWE1, active compounds read low 1.02 | S. cerevisiae deletion strains, locus YJR043C, strain POL32, active compounds read low 1.03 | S. cerevisiae deletion strains, locus YJR066W, strain TOR1, active compounds read low 0.977 | S. cerevisiae deletion strains, locus YJR075W, strain HOC1, active compounds read low 1.02 | S. cerevisiae deletion strains, locus YKL009W, strain mrt4, active compounds read low 1.05 | S. cerevisiae deletion strains, locus YKL068W, active compounds read low 0.99 | S. cerevisiae deletion strains, locus YKL085W, strain MDH1 (second series), active compounds read low 1.01 | S. cerevisiae deletion strains, locus YKL085W, strain MDH1, active compounds read low 1.01 | S. cerevisiae deletion strains, locus YKL160W, strain elf1, active compounds read low 1.01 | S. cerevisiae deletion strains, locus YKR001C, strain vps1, active compounds read low 1.08 | S. cerevisiae deletion strains, locus YKR026C, strain gcn3, active compounds read low 1.02 | S. cerevisiae deletion strains, locus YKR091W, strain srl3, active compounds read low 1.02 | S. cerevisiae deletion strains, locus YLL001W, strain dnm1, active compounds read low 1.03 | S. cerevisiae deletion strains, locus YLL026W, active compounds read low 1.02 | S. cerevisiae deletion strains, locus YLL041C, strain sdh2, active compounds read low 1.02 | S. cerevisiae deletion strains, locus YLR027C, strain aat2, active compounds read low 1.01 | S. cerevisiae deletion strains, locus YLR039C, strain RIC1, active compounds read low 1.11 | S. cerevisiae deletion strains, locus YLR058C, strain SHM2, active compounds read low 1.03 | S. cerevisiae deletion strains, locus YLR102C, strain apc9, active compounds read low 1 | S. cerevisiae deletion strains, locus YLR113W, strain HOG1, active compounds read low 1.04 | S. cerevisiae deletion strains, locus YLR221C, strain rsa3, active compounds read low 1.03 | S. cerevisiae deletion strains, locus YLR258W, strain gsy2, active compounds read low 1.02 | S. cerevisiae deletion strains, locus YLR262C, strain YPT6 (second series), active compounds read low 1.03 | S. cerevisiae deletion strains, locus YLR268W, strain sec22, active compounds read low 1.05 | S. cerevisiae deletion strains, locus YLR320W, strain mms22, active compounds read low 1.04 | S. cerevisiae deletion strains, locus YLR330W, strain CHS5, active compounds read low 1.01 | S. cerevisiae deletion strains, locus YLR342W, strain FKS1, active compounds read low 1.03 | S. cerevisiae deletion strains, locus YLR357W, strain rsc2, active compounds read low 1.03 | S. cerevisiae deletion strains, locus YLR370C, strain arc18, active compounds read low 1.02 | S. cerevisiae deletion strains, locus YLR371W, strain rom2, active compounds read low 1.03 | S. cerevisiae deletion strains, locus YLR384C, strain iki3, active compounds read low 1.01 | S. cerevisiae deletion strains, locus YLR418C, strain cdc73, active compounds read low 1.1 | S. cerevisiae deletion strains, locus YML016C, strain PPZ1, active compounds read low 1.01 | S. cerevisiae deletion strains, locus YML032C, strain rad52, active compounds read low 1.01 | S. cerevisiae deletion strains, locus YML120C, strain ndi1, active compounds read low 1.01 | S. cerevisiae deletion strains, locus YML124C, strain tub3, active compounds read low 1 | S. cerevisiae deletion strains, locus YMR058W, strain fet3, active compounds read low 1.03 | S. cerevisiae deletion strains, locus YMR078C, strain ctf18, active compounds read low 1.02 | S. cerevisiae deletion strains, locus YMR125W, strain sto1, active compounds read low 1.01 | S. cerevisiae deletion strains, locus YMR129W, active compounds read low 1.02 | S. cerevisiae deletion strains, locus YMR205C, strain PFK2, active compounds read low 1.03 | S. cerevisiae deletion strains, locus YMR223W, strain ubp8, active compounds read low 1.03 | S. cerevisiae deletion strains, locus YMR231W, strain pep5, active compounds read low 1 | S. cerevisiae deletion strains, locus YMR307W, strain GAS1, active compounds read low 1.13 | S. cerevisiae deletion strains, locus YNL067W, strain RPL9B, active compounds read low 0.97 | S. cerevisiae deletion strains, locus YNL071W, strain lat1, active compounds read low 1.03 | S. cerevisiae deletion strains, locus YNL153C, strain GIM3, active compounds read low 1.02 | S. cerevisiae deletion strains, locus YNL183C, strain NPR1, active compounds read low 0.984 | S. cerevisiae deletion strains, locus YNL209W, strain ssb2, active compounds read low 1.01 | S. cerevisiae deletion strains, locus YNL233W, strain BNI4, active compounds read low 1.03 | S. cerevisiae deletion strains, locus YNL248C, strain rpa49, active compounds read low 1.04 | S. cerevisiae deletion strains, locus YNL250W, strain rad50, active compounds read low 1.05 | S. cerevisiae deletion strains, locus YNL271C, strain bni1, active compounds read low 1.02 | S. cerevisiae deletion strains, locus YNL298W, strain CLA4, active compounds read low 1.03 | S. cerevisiae deletion strains, locus YNL307C, strain MCK1, active compounds read low 1.01 | S. cerevisiae deletion strains, locus YNL322C, strain KRE1 (second series), active compounds read low 1.02 | S. cerevisiae deletion strains, locus YNL322C, strain KRE1, active compounds read low 0.99 | S. cerevisiae deletion strains, locus YNR049C, strain mso1, active compounds read low 1.02 | S. cerevisiae deletion strains, locus YNR052C, strain pop2, active compounds read low 1.04 | S. cerevisiae deletion strains, locus YOL012C, strain htz1 0.853 | S. cerevisiae deletion strains, locus YOL147C, strain pex11, active compounds read low 0.999 | S. cerevisiae deletion strains, locus YOR001W, strain rrp6, active compounds read low 1.02 | S. cerevisiae deletion strains, locus YOR061W, strain CKA2, active compounds read low 1.01 | S. cerevisiae deletion strains, locus YOR069W, strain VPS5, active compounds read low 0.996 | S. cerevisiae deletion strains, locus YOR070C, strain gyp1, active compounds read low 1.01 | S. cerevisiae deletion strains, locus YOR080W, strain dia2, active compounds read low 1.03 | S. cerevisiae deletion strains, locus YOR083W, strain WHI5, active compounds read low 1.03 | S. cerevisiae deletion strains, locus YOR106W, strain vam3, active compounds read low 1.06 | S. cerevisiae deletion strains, locus YOR136W, strain idh2, active compounds read low 1.02 | S. cerevisiae deletion strains, locus YOR144C, strain elg1, active compounds read low 1.01 | S. cerevisiae deletion strains, locus YOR184W, strain ser1, active compounds read low 1.06 | S. cerevisiae deletion strains, locus YOR231W, strain MKK1, active compounds read low 1.03 | S. cerevisiae deletion strains, locus YOR265W, strain rbl2, active compounds read low 1.01 | S. cerevisiae deletion strains, locus YOR270C, strain vph1, active compounds read low 1.13 | S. cerevisiae deletion strains, locus YOR290C, strain snf2, active compounds read low 1.03 | S. cerevisiae deletion strains, locus YOR316C, strain cot1, active compounds read low 1 | S. cerevisiae deletion strains, locus YPL051W, strain arl3, active compounds read low 0.998 | S. cerevisiae deletion strains, locus YPL078C, strain atp4, active compounds read low 1.03 | S. cerevisiae deletion strains, locus YPL106C, strain sse1, active compounds read low 1.04 | S. cerevisiae deletion strains, locus YPL240C, strain hsp82, active compounds read low 1.02 | S. cerevisiae deletion strains, locus YPL256C, strain CLN2, active compounds read low 1.01 | S. cerevisiae deletion strains, locus YPR119W, strain clb2, active compounds read low 1.01 | S. cerevisiae deletion strains, locus YPR141C, strain kar3, active compounds read low 1.01 | S. cerevisiae deletion strains, locus YPR163C, strain tif3, active compounds read low 1.03 | S. cerevisiae deletion strains, locus YPR167C, strain met16, active compounds read low 1.04 | S. cerevisiae deletion strains, strain wtn01, active compounds read low 1.04 | S. cerevisiae strains, strain wild type, active compounds read low 1
